# According to PubChem BioAssay (NCI):
# About 83,000 compounds went through this panel and 20% of them were active in at least one assay; those are over-represented in the sample as a whole.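 Method: cells in 96-well plates; compound added at one concentration; 48 h incubation; percent growth measured; values under 10 scored active.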 Unmarked numbers belong to inactive results. The source made the active and inactive calls.
# System: MDA-MB-468 breast
# Assay: NCI-60 one-dose screen, 48 h (100 = growth as untreated, 0 = no growth, -100 = all killed)
# Details: 10 µM unless noted
row,SMILES,growth
1,NC(=S)N/N=C/c1ccc(N)cc1,106%
2,Cc1[nH]n(C(=S)Nc2nc3cc(Cl)c(F)cc3s2)c(=O)c1N=Nc1ccc(F)c(Cl)c1,114%
3,COc1ccc(/C=N/NC(=O)c2ccc(-n3cc(-c4ccccc4)nn3)cc2)cc1OC,101%
4,COc1ccc(/C=C/C(=O)c2ccc(NC(=O)CN3CCN(c4cc5c(cc4F)c(=O)c(C(=O)O)cn5C4CC4)CC3)cc2)cc1,99.1%
5,COc1ccc(CCNC(=O)COc2cc3c(Nc4ccc(F)c(Cl)c4)ncnc3cc2OC)cc1OC,-10.1% (active)
6,COc1ccc2nc3nc4ccc[nH]c4cc3c2c1,-36.6% (active)
7,Cc1nc2cc(Nc3nc(NCCN)nc(Nc4ccc(F)cc4)n3)ccc2n1Cc1ccccc1,73.2%
8,O=C(O)CC1=CCCCC1,102%
9,N=C(N)c1ccc(-c2ccc(-c3ccco3)o2)cc1,22.9%
10,Cc1cc(O)c2c(c1)C(=O)c1cc(O)cc(O)c1C2=O,73.2%
11,Cn1cc(-c2noc(-c3cn(C)c4ncc(F)cc34)n2)c2ccccc21,36.2%
12,O=C1c2c(c3c4cccnc4[nH]c3c3ccc4ccccc4c23)C(=O)N1CCO,57.6%
13,CC[C@H](C)[C@H](NC(=O)[C@H](CCCCN)NC(=O)[C@H](CCCCN)NC(=O)[C@@H](NC(=O)[C@@H](NC(=O)[C@@H](N)Cc1cnc[nH]1)[C@@H](C)CC)[C@@H](C)CC)C(=O)N[C@@H](CCCNC(=N)N)C(=O)N[C@H](C(=O)N[C@@H](Cc1c[nH]c2ccccc12)C(=O)N[C@@H](Cc1ccc(O)cc1)C(=O)N[C@@H](CCCNC(=N)N)C(=O)N[C@@H](CCCCN)C(=O)N[C@@H](C)C(=O)N[C@@H](Cc1c[nH]c2ccccc12)C(=O)N[C@@H](Cc1cnc[nH]1)C(=O)N[C@H](C(=O)N[C@@H](CC(C)C)C(=O)NCC(=O)N[C@@H](CCCCN)C(=O)N[C@H](C(N)=O)C(C)C)C(C)C)[C@@H](C)O,59.2%
